Several values for one entry are separate records, joined by “and”; a condition that tells them apart may be missing. Equal values may be shown once. Where a name gives a salt, the structure may show the parent alone.
What was measured:
Test in all cases: thermal shift delta Tm vs DMSO control; higher = stronger stabilization (binding)
Conditions in all cases: 12.5 µM; protein concentration 2 µM
[1] = tested on: LOC_OS01G57100-cb003
Outline: (§1)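 Purified, E. coli-expressed rice kinase domain constructs were tested by differential scanning fluorimetry in 96-well plates: 19.5 μl of 2 μM kinase in 100 mM potassium phosphate pH 7.5, 150 mM NaCl, 10% glycerol, 5 × SYPRO Orange, plus compound in DMSO. Fluorescence was read from 25°C to 95°C at 0.05°C/s. Melting temperatures came from Boltzmann fits, and the shift is the triplicate mean relative to protein with DMSO alone.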

[2] = tested on: LOC_OS01G60330-cb001
Outline: as §1

[3] = tested on: LOC_OS01G60700-cb002
Outline: as §1

[4] = tested on: LOC_OS01G63280-cb003
Outline: as §1

[5] = tested on: LOC_OS01G67340-cb003
Outline: as §1

[6] = tested on: LOC_OS01G70970-cb002
Outline: as §1

[7] = tested on: LOC_OS02G07810-cb001
Outline: as §1

[8] = tested on: LOC_OS02G08530-cb003
Outline: as §1

[9] = tested on: LOC_OS02G14120-cb001
Outline: as §1

[10] = tested on: LOC_OS02G17970-cb001
Outline: as §1

Row | SMILES | thermal shift delta Tm [1] | thermal shift delta Tm [2] | thermal shift delta Tm [3] | thermal shift delta Tm [4] | thermal shift delta Tm [5] | thermal shift delta Tm [6] | thermal shift delta Tm [7] | thermal shift delta Tm [8] | thermal shift delta Tm [9] | thermal shift delta Tm [10]
1 | O=C(NC1CCNCC1)c1n[nH]cc1NC(=O)c1c(Cl)cccc1Cl | 0.75 °C and 1.2 °C | 0.78 °C and 1.25 °C | 0.49 °C and 1.4 °C | 0.02 °C and 0.4 °C | -0.21 °C and 0.3 °C | 0.28 °C and 0.16 °C | 0.48 °C and 1.2 °C | 0.49 °C and 0.58 °C | -0.32 °C and 0.19 °C | 0.23 °C and 1.28 °C
2 | CC(C)S(=O)(=O)c1ccc2nccc(Nc3ccc4scnc4c3)c2c1 | 1.27 °C | 0.31 °C | 0.69 °C | 0.17 °C | 0.82 °C | 0.33 °C | -0.59 °C | 1.18 °C | 1.58 °C | 1.42 °C
3 | Cc1cc(C)c(/C=C2\C(=O)Nc3ccccc32)[nH]1 [Semaxanib (SU5416)] | 1.1 °C | 6.76 °C | 1.12 °C | 0.7 °C | 2.32 °C | 2.72 °C | 1.03 °C | 3.63 °C | 3.06 °C | 1.09 °C
4 | COc1cc(Nc2ncc(F)c(Nc3ccc4c(n3)N(COP(=O)(O)O)C(=O)C(C)(C)O4)n2)cc(OC)c1OC [R788 (Fostamatinib) Disodium] | 1.79 °C | 1.17 °C | 1.17 °C | 1.12 °C | 0.57 °C | 1.43 °C | 0.47 °C | 0.82 °C | 5.05 °C | 1.55 °C
5 | Cc1cccc(CC(=O)N2CCc3c2ccc(-c2cn(C)c4ncnc(N)c24)c3F)n1 | 1.41 °C | 0.28 °C | 1.1 °C | 5.6 °C | 3.56 °C | 0.24 °C | 0.39 °C | 0.71 °C | 1.09 °C | 1.12 °C
6 | OC(c1cc(-c2ccc(Cl)cc2)nc2ccccc12)C1CCCCN1 (stereo not given) [Vacquinol-1] | 2.48 °C | 1.32 °C | 1.39 °C | 0.78 °C | 1.06 °C | 0.39 °C | 0.67 °C | 0.72 °C | 0.39 °C | 0.79 °C
7 | OC1CCC(Nc2ncc3nc(Nc4c(F)cc(F)cc4F)n([C@H]4CCOC4)c3n2)CC1 (stereo not given in full) [Tanzisertib(CC-930)] | 1.12 °C | 0.58 °C | 0.28 °C | 0.29 °C | 0.54 °C | 0.55 °C | -0.22 °C | 1.25 °C | 1.58 °C | 0.06 °C
8 | CC(C)(O)CNc1ncc(-c2ccnc(Nc3ccncc3)n2)c(CC2CC2)n1 [VPS34 inhibitor 1 (Compound 19, PIK-III analogue)] | 1.59 °C | 0.38 °C | 0.34 °C | 0.12 °C | -0.02 °C | 0.5 °C | -0.03 °C | 0.85 °C | 4.52 °C | 0.28 °C
9 | COc1ccc(/C=C/C(=O)C2(C(=O)/C=C/c3ccc(OC)c(OC)c3)CCCCC2)cc1OC | 2.18 °C | 0.27 °C | 0.41 °C | 0.1 °C | 0.3 °C | 0.31 °C | 0.4 °C | 1.47 °C | 0.46 °C | 0.38 °C
10 | Cc1ncc(CCCN(C)C)cc1Nc1ncc2c(n1)-c1ccc(C(F)(F)F)cc1NC(=S)C2 | 1.69 °C | 0.92 °C | 1.39 °C | 0.8 °C | 0.49 °C | 0.65 °C | 0.56 °C | 1.89 °C | 0.46 °C | 1.61 °C
11 | CNC(=O)Nc1ccc(-c2nc(N3CC4CCC(C3)O4)c3cnn(C4CCC5(CC4)OCCO5)c3n2)cc1 | 2.76 °C | 1.5 °C | 0.99 °C | 0.45 °C | 0.98 °C | 0.28 °C | 1.7 °C | 1.49 °C | 1.03 °C | 0.84 °C
12 | Cc1cc(CN2CCN(c3c(Br)cnc4nc(-c5ccc(N6CCN(C)CC6)cc5)[nH]c34)CC2)no1 | 0.54 °C | 3.22 °C | 0.17 °C | 0.23 °C | 1.36 °C | 1.3 °C | 0.7 °C | 0.33 °C | 4.66 °C | 0.14 °C
13 | CNC(=O)c1cc(Oc2ccc(NC(=O)Nc3ccc(Cl)c(C(F)(F)F)c3)cc2)ccn1 [Sorafenib Tosylate] | 4.07 °C | 3.91 °C | 1.77 °C | 9.15 °C | 0.52 °C | 1.83 °C | 2.2 °C | 1.92 °C | 3.45 °C | 1.56 °C
14 | O=c1sn(-c2cccc3ccccc23)c(=O)n1Cc1ccccc1 [Tideglusib] | 1.25 °C | 0.51 °C | 1.08 °C | 0.25 °C | 0.24 °C | -0.22 °C | 0.81 °C | 0.5 °C | -0.01 °C | 1.3 °C
15 | CC(C)Nc1cc(-c2c[nH]c(C(=O)N[C@H](CO)c3cccc(Cl)c3)c2)c(Cl)cn1 | 2.03 °C | 1.73 °C | 1.28 °C | 0.91 °C | 1.23 °C | 0.59 °C | 1.19 °C | 1.18 °C | 1.13 °C | 1.49 °C
16 | CC(C)NC(=O)COc1cccc(-c2nc(Nc3ccc4[nH]ncc4c3)c3ccccc3n2)c1 | 1.14 °C | 12.3 °C | 0.68 °C | 0.55 °C | 0.91 °C | 0.76 °C | 1.23 °C | 1.03 °C | 2.71 °C | 1.76 °C
17 | Cn1c(=O)c(Oc2ccc(F)cc2F)cc2cnc(NC(CCO)CCO)nc21 | 1.18 °C | 0.87 °C | 1.45 °C | 0.27 °C | 0.29 °C | 0.4 °C | 0.02 °C | 1.22 °C | 1.36 °C | 1 °C
18 | CCn1c(=O)c(-c2ccc(-c3cncs3)cc2Cl)cc2cnc(Nc3ccc(N4CCN(C)CC4)cc3)nc21 | 1.89 °C | 1.07 °C | 0.86 °C | 0.25 °C | 1.37 °C | 0.17 °C | 0.59 °C | 0.55 °C | -0.39 °C | 0.23 °C
